Source: PubChem BioAssay (NCI)
Compounds without any hit were thinned out: in the full panel of roughly 79,000, 15% have a hit. Calls of active or inactive are those of the source. Rule as the data show it: active = growth inhibition above about 70%; inactive = the rest.

Columns and labels:
[1] = NCI Yeast Anticancer Drug Screen. Data for the rad52 strain (AID 147);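 also: 0% = growth of vehicle-treated control cultures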; details: S. cerevisiae rad52 mutant growth inhibition, active compounds read high
Method in brief: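 Yeast strain carrying a DNA damage repair alteration was exposed to test compounds. Growth inhibition was measured relative to vehicle-treated controls.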

[2] = NCI Yeast Anticancer Drug Screen. Data for the wt1 strain (AID 149);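 also: 0% = growth of vehicle-treated wt1 cultures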; details: S. cerevisiae wt1 strain (SPY 50644) growth inhibition, active compounds read high
Method in brief: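 Using yeast strain wt1, compound-induced growth inhibition was determined against vehicle-treated cultures.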

[3] = NCI Yeast Anticancer Drug Screen. Data for the rad50EPP+ strain (AID 151);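 also: 0% = growth of vehicle-treated control cultures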; details: S. cerevisiae rad50 mutant strain, active compounds read high
Method in brief: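 Yeast strain carrying rad50 alteration (rad50EPP+) exposed to compounds; growth inhibition measured relative to vehicle-treated controls.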

[4] = NCI Yeast Anticancer Drug Screen. Data for the rad50 strain (AID 155);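 also: 0% = growth of vehicle-only cultures of the same strain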; details: S. cerevisiae rad50 strain growth inhibition, active compounds read high
Method in brief: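 Relative growth inhibition (compound vs vehicle) was measured in yeast with a defined repair-gene alteration.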

[5] = NCI Yeast Anticancer Drug Screen. Data for the mec2-1 strain (AID 157); details: S. cerevisiae mec2-1 strain, active compounds read high
Method in brief: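 mec2-1 yeast strain, carrying an alteration in DNA damage repair or cell cycle control, was exposed to compounds; growth inhibition was measured relative to vehicle-treated controls.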

[6] = NCI Yeast Anticancer Drug Screen. Data for the rad14 strain (AID 159);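 also: 0% = growth of vehicle-treated control cultures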; details: S. cerevisiae rad14 strain growth inhibition, active compounds read high
Method in brief: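 Screen for anticancer potential: a yeast strain altered in DNA damage repair is grown with compound, and reduced growth is quantified against vehicle controls.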

[7] = NCI Yeast Anticancer Drug Screen. Data for the sgs1 mgt1 strain (AID 161);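 also: 0% = growth of cultures given vehicle only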; details: S. cerevisiae sgs1 mgt1 strain, active compounds read high
Method in brief: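 Growth of a repair-deficient yeast mutant was monitored after compound treatment and expressed as inhibition relative to vehicle-treated cultures.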

[8] = NCI Yeast Anticancer Drug Screen. Data for the CLN2oe strain (AID 163);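 also: 0% = growth of vehicle-only control cultures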; details: S. cerevisiae CLN2oe strain, active compounds read high
Method in brief: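 Yeast cells carrying a defined cell-cycle control alteration were exposed to test compounds. Growth inhibition was scored against vehicle-treated control cultures.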

[9] = NCI Yeast Anticancer Drug Screen. Data for the cln2 rad14 strain (AID 165);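 also: 0% = growth equal to vehicle treated cultures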; details: S. cerevisiae cln2 rad14 strain, active compounds read high
Method in brief: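 Yeast carrying cln2 and rad14 alterations (cell cycle control and DNA damage repair) were exposed to compounds. Growth inhibition was measured against vehicle-treated controls.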

[10] = NCI Yeast Anticancer Drug Screen. Data for the bub3 strain (AID 167); details: S. cerevisiae bub3 mutant strain, active compounds read high
Method in brief: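 Screening used yeast with an engineered genetic alteration affecting cell cycle control. Compound-exposed cultures were compared with vehicle cultures, and reduced growth was taken as inhibition.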

[11] = NCI Yeast Anticancer Drug Screen. Data for the wt2 strain (AID 169);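 also: 0% = growth of vehicle-treated yeast cultures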; details: S. cerevisiae wt2 strain growth inhibition, active compounds read high
Method in brief: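 Yeast cells were exposed to test compounds, and growth inhibition was measured relative to vehicle-treated controls.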

[12] = NCI Yeast Anticancer Drug Screen. Data for the mlh1 strain (AID 171);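 also: 0% = growth of vehicle-treated control cultures of the same strain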; details: S. cerevisiae mlh1 strain growth inhibition, active compounds read high
Method in brief: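 Yeast carrying a defined genetic alteration in DNA damage repair or cell cycle control were exposed to test compounds. Growth inhibition was measured relative to vehicle-treated controls.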

[13] = NCI Yeast Anticancer Drug Screen. Data for the sgs1 strain (AID 173);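 also: 0% = growth of vehicle-only control cultures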; details: S. cerevisiae sgs1 mutant, active compounds read high
Method in brief: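 Yeast mutant strains carrying defined defects in DNA damage repair or cell cycle control were exposed to test compounds. Growth inhibition was scored against vehicle-treated controls.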

[14] = NCI Yeast Anticancer Drug Screen. Data for the mlh1 rad18 strain (AID 175); details: S. cerevisiae mlh1 rad18 strain growth inhibition, active compounds read high
Method in brief: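 Growth inhibition of the yeast strain was measured after compound exposure and expressed relative to vehicle-treated controls. The strain carries defined defects in DNA damage repair.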

[15] = NCI Yeast Anticancer Drug Screen. Data for the rad18 strain (AID 177); details: S. cerevisiae rad18 mutant growth inhibition, active compounds read high
Method in brief: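 Yeast carrying a defined DNA damage repair alteration were exposed to compounds. Growth inhibition was expressed relative to vehicle-treated controls.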

[16] = at 5.0 µM (retest, dose inferred, filed as 0.5)
[17] = at 50.0 µM (retest, dose inferred, filed as 5.0)

Measured: growth inhibition

C=CC[N+]12CN3CN(CN(C3)C1)C2
active: [5]; [17] 70% | [5]; at 100.0 µM 98% | [7]; [17] 98% | [8]; at 100.0 µM 70% | [9]; [17] 96% | [10]; at 33.0 µM 75% | [10]; [17] 97% | [10]; at 100.0 µM 94% | [12]; at 100.0 µM 74%
inactive: [1]; at 1.2 µM -8% | [1]; at 3.7 µM 5% | [1]; at 11.0 µM -11% | [1]; at 33.0 µM -5% | [1]; at 100.0 µM 29% | [2]; at 1.2 µM -10% | [2]; at 3.7 µM -28% | [2]; at 11.0 µM -21% | [2]; at 33.0 µM -23% | [2]; at 100.0 µM 41% | [3]; at 1.2 µM 7% | [3]; at 3.7 µM 2% | [3]; at 11.0 µM -31% | [3]; at 33.0 µM 16% | [3]; at 100.0 µM 68% | [4]; at 1.2 µM 8% | [4]; at 3.7 µM -1% | [4]; [16] 38% | [4]; at 11.0 µM -21% | [4]; at 33.0 µM -3% | [4]; [17] 65% | [4]; at 50.0 µM 29.8% | [4]; at 100.0 µM 32% | [5]; at 1.2 µM -12% | [5]; at 3.7 µM -24% | [5]; [16] 43% | [5]; at 11.0 µM -31% | [5]; at 33.0 µM 45% | [5]; at 50.0 µM 20.6% | [6]; at 1.2 µM -35% | [6]; at 3.7 µM -34% | [6]; at 11.0 µM -31% | [6]; at 33.0 µM -16% | [6]; at 100.0 µM 31% | [7]; [16] -2% | [7]; at 50.0 µM 59.8% | [8]; at 1.2 µM -24% | [8]; at 3.7 µM -32% | [8]; at 11.0 µM -17% | [8]; at 33.0 µM -9% | [9]; [16] 67% | [9]; at 50.0 µM 7.55% | [10]; at 1.2 µM -1% | [10]; at 3.7 µM 12% | [10]; [16] 20% | [10]; at 11.0 µM 12% | [10]; at 50.0 µM 2.1% | [11]; at 1.2 µM -49% | [11]; at 3.7 µM -52% | [11]; at 11.0 µM -52% | [11]; at 33.0 µM -28% | [11]; at 100.0 µM 23% | [12]; at 1.2 µM -25% | [12]; at 3.7 µM -22% | [12]; at 11.0 µM -23% | [12]; at 33.0 µM 13% | [13]; at 1.2 µM -20% | [13]; at 3.7 µM -17% | [13]; at 11.0 µM -21% | [13]; at 33.0 µM -4% | [13]; at 100.0 µM 43% | [14]; [16] 38% | [14]; [17] 52% | [14]; at 50.0 µM 10.2% | [15]; at 1.2 µM 18% | [15]; at 3.7 µM 19% | [15]; at 11.0 µM -13% | [15]; at 33.0 µM 13% | [15]; at 100.0 µM 12%
